{
  "source": "PubChem BioAssay (NCATS)",
  "key": {"[1]": {"assay": "Viability qHTS for spleen associated tyrosine kinase inhibitor (SYKi) naive MV4-11 cells (AID 1963823); further: nearly all actives have a fitted effect of over 40% in size; further: potency means the concentration at half of the fitted maximal effect", "conditions": "MV4-11 AML viability, CellTiter-Glo luminescence, 72 h; series mostly up to 45 µM", "in_short": "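Viability of MV4-11 AML cells lacking prior SYK inhibitor exposure is scored by CellTiter-Glo luminescence following 72 hr compound incubation at 37 C, 5% CO2, seeded at 500 cells per well.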"}, "[2]": {"assay": "Cellular viability qHTS for adrenocortical cancer (ACC) cell line SW-13 (AID 1963989);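 further: cells grown in serum-free medium with ITS supplement; nearly all actives have a fitted effect of over 65% in size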", "conditions": "SW-13 ACC cells viability, CellTiter-Glo, 48 h; activity (max response): hits give low values", "in_short": "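Compound titrations (up to 46 uM final, in DMSO) were applied to SW-13 cells for 48 h at 37C/5% CO2. Reading used CellTiter-Glo after 20 min at room temperature; fitted curves yielded IC50 and efficacy.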"}, "[3]": {"assay": "Cellular viability qHTS for adrenocortical cancer (ACC) cell line NCI-H295R (AID 1963990); further: nearly all actives have a fitted effect of over 60% in size; further: potency means the concentration at half of the fitted maximal effect", "conditions": "CellTiter-Glo ATP luminescence, 48 h; series mostly up to 46.1 µM", "in_short": "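Readout: CellTiter-Glo luminescence, 20 min RT. Exposure: 48 h, 37C/5% CO2. Cells: NCI-H295R, ITS-DMEM serum-free. Range: up to 46 uM. Analysis: 4PL fit, IC50 plus efficacy.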"}, "[4]": {"assay": "Viability qHTS for spleen associated tyrosine kinase inhibitor (SYKi) drug resistant MV4-11 cells (AID 1963824); further: nearly all actives have a fitted effect of over 35% in size; further: potency means the concentration at half of the fitted maximal effect", "conditions": "SYKi-resistant MV4-11 viability, CellTiter-Glo, 72 h; series mostly up to 45 µM", "in_short": "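SYK-inhibitor-resistant MV4-11 AML cells were seeded at 500 per well onto compound and cultured 72 hours (37 °C, 5% CO2). CellTiter-Glo was then added, and after 10 min at room temperature, luminescence gave viability.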"}},
  "note": "Records with an inconclusive call do not appear. Where a call stands in place of a potency, no number is given. Values without a mark were called inactive. Active and inactive are the calls of the source. The call rests on the fitted dose curve; in most records, active means well fitted curve in the direction sought with a large enough effect; inconclusive means small, poorly fitted or top-dose-only effect, or another doubt; inactive means no such curve, though single readings can be large; an effect the other way counts as inactive or inconclusive.",
  "data": [
    {"smiles": "Cc1ncc(CO)c(CN)c1O", "values": [
      {"measurement": "Potency", "setting": "[1]", "result": "inactive"},
      {"measurement": "activity (max response)", "setting": "[2]", "result": 7.61, "unit": "%"},
      {"measurement": "Potency", "setting": "[3]", "result": "inactive"}
    ]},
    {"smiles": "CC(=O)Oc1cc(C(C)C)c(OCCN(C)C)cc1C", "values": [
      {"measurement": "Potency", "setting": "[1]", "result": "0.0011 µM (active)"},
      {"measurement": "activity (max response)", "setting": "[2]", "result": 12.6, "unit": "%"},
      {"measurement": "Potency", "setting": "[3]", "result": "inactive"}
    ]},
    {"smiles": "CN1C(CCl)Nc2cc(Cl)c(S(N)(=O)=O)cc2S1(=O)=O", "note": "(stereo not drawn)", "values": [
      {"measurement": "Potency", "setting": "[1]", "result": "inactive"},
      {"measurement": "activity (max response)", "setting": "[2]", "result": -4.04, "unit": "%"},
      {"measurement": "Potency", "setting": "[3]", "result": "inactive"}
    ]},
    {"smiles": "CCOC(=O)c1sc(NC(=O)[C@H](C(C)C)n2c(=O)[nH]c3ccccc3c2=O)nc1C", "values": [
      {"measurement": "Potency", "setting": "[4]", "result": "16.4 µM (active)"}
    ]},
    {"smiles": "CN1[C@@H]2CC(OC(=O)[C@H](CO)c3ccccc3)C[C@H]1[C@@H]1O[C@@H]12", "note": "(stereo partly drawn)", "values": [
      {"measurement": "Potency", "setting": "[1]", "result": "inactive"},
      {"measurement": "Potency", "setting": "[3]", "result": "inactive"}
    ]},
    {"smiles": "CC(C)c1nc(N(C)S(C)(=O)=O)nc(-c2ccc(F)cc2)c1/C=C/[C@@H](O)C[C@@H](O)CC(=O)O", "values": [
      {"measurement": "Potency", "setting": "[4]", "result": "2.91 µM (active)"}
    ]},
    {"smiles": "O=C(C[C@@H]1C/C=C\\CCC(=O)O[C@H](c2ccccc2)CNC1=O)NCc1ccc(Cl)cc1", "values": [
      {"measurement": "Potency", "setting": "[1]", "result": "4.68 µM (active)"},
      {"measurement": "Potency", "setting": "[3]", "result": "inactive"}
    ]},
    {"smiles": "CC(C)(C)NCC(O)c1cc(O)cc(O)c1", "note": "(stereo not drawn)", "values": [
      {"measurement": "Potency", "setting": "[1]", "result": "inactive"},
      {"measurement": "Potency", "setting": "[3]", "result": "25.9 µM (active)"}
    ]},
    {"smiles": "C=C1C(=O)O[C@@H]2/C=C(/C)CC3C=C(C[C@H](OC(=O)/C(C)=C\\C)[C@@H]12)C(=O)O3", "note": "(stereo partly drawn)", "values": [
      {"measurement": "Potency", "setting": "[4]", "result": "2.55 µM (active)"}
    ]},
    {"smiles": "COc1cccc2c1CCC[C@H]2CN(C)CCc1ccc2ccoc2c1", "values": [
      {"measurement": "Potency", "setting": "[4]", "result": "23.1 µM (active)"}
    ]},
    {"smiles": "O=C(O)c1ccc(-n2nc(-c3ccccc3O)nc2-c2ccccc2O)cc1", "values": [
      {"measurement": "Potency", "setting": "[1]", "result": "16.8 µM (active)"},
      {"measurement": "Potency", "setting": "[3]", "result": "31.6 µM (active)"}
    ]},
    {"smiles": "CC1(C)CCCC2(C)C(CO)C3CCC2C31", "note": "(stereo not drawn)", "values": [
      {"measurement": "Potency", "setting": "[4]", "result": "inactive"}
    ]},
    {"smiles": "CCOC(=O)[C@H](CCc1ccccc1)N[C@@H](C)C(=O)N(CC(=O)O)C1Cc2ccccc2C1", "values": [
      {"measurement": "Potency", "setting": "[1]", "result": "inactive"},
      {"measurement": "Potency", "setting": "[3]", "result": "inactive"}
    ]},
    {"smiles": "CC(CCC1(O)OC2CC3C4CCC5CC(O[C@@H]6O[C@H](CO)[C@@H](O)[C@H](O)[C@H]6O[C@@H]6O[C@@H](C)[C@H](O)[C@@H](O)[C@H]6O)C(O)CC5(C)C4CCC3(C)C2C1C)CO[C@@H]1O[C@H](CO)[C@@H](O)[C@H](O)[C@H]1O", "note": "(stereo partly drawn)", "values": [
      {"measurement": "viability, % of control", "setting": "[4]", "result": "109% [at 9.25 µM]"}
    ]},
    {"smiles": "COc1ccc(-c2ccc3c(N4CCOCC4C)nc(N4CCOCC4C)nc3n2)cc1CO", "note": "(stereo not drawn)", "values": [
      {"measurement": "Potency", "setting": "[4]", "result": "0.103 µM (active)"}
    ]},
    {"smiles": "C=C[C@H]1[C@H](O[C@@H]2O[C@H](CO)[C@@H](O)[C@H](OC(=O)/C=C/c3ccc(O)c(OC)c3)[C@H]2O)OC=C2C(=O)OCC[C@]21O", "values": [
      {"measurement": "Potency", "setting": "[4]", "result": "inactive"}
    ]},
    {"smiles": "CC1(C)C[C@H]2C3=CCC4[C@@]5(C)CC[C@H](O[C@H]6O[C@H](C(=O)O)[C@@H](O)[C@H](O)[C@H]6O[C@H]6O[C@H](CO)[C@@H](O)[C@H](O)[C@H]6O[C@@H]6O[C@H](CO)[C@@H](O)[C@H](O)[C@H]6O)[C@](C)(CO)C5CC[C@@]4(C)[C@]3(C)CC[C@@]2(C)[C@H](O[C@@H]2OC[C@H](O)[C@H](OC3O[C@H](CO)[C@@H](O)[C@H](O)[C@H]3O)[C@H]2O)[C@@H]1O", "note": "(stereo partly drawn)", "values": [
      {"measurement": "viability, % of control", "setting": "[4]", "result": "93.8% [at 9.25 µM]"}
    ]},
    {"smiles": "C[C@]1(OC(=O)/C=C\\c2ccc(O)cc2)C[C@@H](O)[C@]2(O)C=CO[C@@H](O[C@@H]3O[C@H](CO)[C@@H](O)[C@H](O)[C@H]3O)C12", "note": "(stereo partly drawn)", "values": [
      {"measurement": "Potency", "setting": "[4]", "result": "inactive"}
    ]},
    {"smiles": "COc1c2cc(c(O)c1OC)CCCCC(O)CCc1ccc(O)c-2c1", "note": "(stereo not drawn)", "values": [
      {"measurement": "Potency", "setting": "[4]", "result": "14.3 µM (active)"}
    ]},
    {"smiles": "CCN(CC)C(=O)/C(C#N)=C/c1cc(O)c(O)c([N+](=O)[O-])c1", "values": [
      {"measurement": "Potency", "setting": "[1]", "result": "inactive"},
      {"measurement": "Potency", "setting": "[3]", "result": "inactive"}
    ]},
    {"smiles": "CC(C)(C)C(=O)OCOC(=O)[C@@H]1N2C(=O)[C@@H](NC(=O)[C@H](N)c3ccccc3)[C@H]2SC1(C)C", "values": [
      {"measurement": "Potency", "setting": "[1]", "result": "inactive"},
      {"measurement": "Potency", "setting": "[3]", "result": "inactive"}
    ]},
    {"smiles": "COc1cc(N2CCN(C)CC2)ccc1Nc1ncc2c(n1)N(C)c1ccccc1C(=O)N2", "values": [
      {"measurement": "Potency", "setting": "[4]", "result": "13.2 µM (active)"}
    ]},
    {"smiles": "CCN(CC)C(=O)Cc1csc(NS(=O)(=O)c2cccc(Cl)c2C)n1", "values": [
      {"measurement": "Potency", "setting": "[1]", "result": "inactive"},
      {"measurement": "Potency", "setting": "[3]", "result": "inactive"}
    ]},
    {"smiles": "COc1cccc(N2CCN(C3=Nc4c(F)cccc4[C@H](CC(=O)O)N3c3cc(C(F)(F)F)ccc3OC)CC2)c1", "values": [
      {"measurement": "Potency", "setting": "[4]", "result": "18.4 µM (active)"}
    ]},
    {"smiles": "CCCCC(CC)COC(=O)c1ccc(N(C)C)cc1", "note": "(stereo not drawn)", "values": [
      {"measurement": "Potency", "setting": "[1]", "result": "inactive"},
      {"measurement": "Potency", "setting": "[3]", "result": "inactive"}
    ]},
    {"smiles": "CCCOC(=O)c1ccc(N)cc1", "values": [
      {"measurement": "Potency", "setting": "[1]", "result": "inactive"},
      {"measurement": "Potency", "setting": "[3]", "result": "inactive"}
    ]},
    {"smiles": "O=C(O)c1ccc2c3c1cccc3c(=O)n1c3ccccc3nc21", "values": [
      {"measurement": "Potency", "setting": "[4]", "result": "inactive"}
    ]},
    {"smiles": "CCCCNc1ccc(C(=O)OCCOCCOCCOCCOCCOCCOCCOCCOCCOC)cc1", "values": [
      {"measurement": "Potency", "setting": "[1]", "result": "10.6 µM (active)"},
      {"measurement": "Potency", "setting": "[3]", "result": "inactive"}
    ]},
    {"smiles": "C=C1C[C@H]2[C@@H]3C=C(C)C4=CC(=O)CC[C@]4(C)[C@H]3CC[C@]2(C)[C@@]1(OC(C)=O)C(C)=O", "values": [
      {"measurement": "Potency", "setting": "[1]", "result": "18.8 µM (active)"},
      {"measurement": "Potency", "setting": "[3]", "result": "inactive"}
    ]},
    {"smiles": "CCCCC(=O)N1c2ccccc2NC2=C(C(=O)CCC2)C1c1ccccc1Cl", "note": "(stereo not drawn)", "values": [
      {"measurement": "Potency", "setting": "[4]", "result": "8.2 µM (active)"}
    ]}
  ]
}
